# Reference: PubChem BioAssay
# Calls of active or inactive are those of the source.
# Experiments:
# Albumin (Bos taurus) = Albumin (Bos taurus) (UniProt P02769); experiment: compounds binding labelled BSA control protein – biochemical, small-molecule microarray, Alexa647 label, 635/667 nm fluorescence, artefact control for SMM control protein annotation, profiling panel (AID 1118); details: BSA-A647 binding, fluorescence 635 nm, higher = more signal;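 also: score merges 667 nm emission intensity and signal-to-noise per printed compound spot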
# Sequence of Albumin (Bos taurus) (P02769 whole entry, looked up): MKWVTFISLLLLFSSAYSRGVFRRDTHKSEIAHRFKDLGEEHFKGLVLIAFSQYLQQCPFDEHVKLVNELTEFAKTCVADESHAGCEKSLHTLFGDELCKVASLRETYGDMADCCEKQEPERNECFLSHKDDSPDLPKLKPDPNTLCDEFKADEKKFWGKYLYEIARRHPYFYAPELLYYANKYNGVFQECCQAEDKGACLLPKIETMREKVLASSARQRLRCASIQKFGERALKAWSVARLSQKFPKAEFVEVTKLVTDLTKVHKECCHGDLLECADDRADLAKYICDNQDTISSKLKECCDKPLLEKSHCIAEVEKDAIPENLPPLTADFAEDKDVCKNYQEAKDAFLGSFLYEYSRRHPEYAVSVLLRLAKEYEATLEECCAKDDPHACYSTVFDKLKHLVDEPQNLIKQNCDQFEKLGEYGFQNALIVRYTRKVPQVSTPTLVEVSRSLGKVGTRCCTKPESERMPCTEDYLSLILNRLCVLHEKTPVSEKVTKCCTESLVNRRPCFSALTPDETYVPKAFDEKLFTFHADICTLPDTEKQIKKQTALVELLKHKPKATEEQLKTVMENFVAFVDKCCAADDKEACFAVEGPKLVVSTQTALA
# [1] = probe aXIP binding to arrayed compounds – biochemical, NeuroSMM set, 635/667 nm fluorescence, primary screen (AID 1119); details: small-molecule microarray, higher = more signal, called active from +8 up or from −8 down;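 also: probe is the protein aXip251-270 applied at 1 µg/mL to compound-printed slides; binding of probe to printed compounds measured as 667 nm fluorescence plus signal to noise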
# [2] = probe aNOTCH3 binding on compound microarray – biochemical, small-molecule microarray, 635/667 nm fluorescence, primary screen (AID 1120); details: higher = more signal;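 also: probe is a biotin-tagged antibody raised against NOTCH3 rather than NOTCH3 protein; score merges spot fluorescence near 667 nm with spot signal to noise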
# [3] = probe aNOTCH2 binding on compound microarray – biochemical, small-molecule microarray, 635/667 nm fluorescence, primary screen (AID 1121); details: higher = more signal;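 also: score merges feature fluorescence read at 667 nm with its signal to noise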
# [4] = molecular target: Carbonic anhydrase 2 (Homo sapiens) (UniProt P00918); experiment: compounds binding carbonic anhydrase 2 – biochemical, small-molecule microarray, Alexa647-labelled CAII, profiling panel (AID 1122); details: CAII-A647 binding fluorescence, higher = more signal
# [5] = COS7 lysate on small-molecule microarray, probe aHis, 635 nm (AID 1123); details: COS7 cell lysate, fluorescence, higher = more signal;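 also: z-score combines 667nm fluorescence intensity with signal-to-noise per printed compound spot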
# [6] = probe aLAP1 signal on lysate-treated microarray – cell lysate, small-molecule microarray, COS7 lysate, primary screen (AID 1124); details: probe aLAP1, fluorescence, higher = more signal;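 also: lysate comes from COS7 cells expressing LAP1 and is applied at 0.3 µg/mL; score merges spot fluorescence near 667 nm with signal-to-noise over triplicate slides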
# Sam68 (KHDRBS1) = experiment: compounds binding KHDRBS1 protein – biochemical, small-molecule microarray, 635 nm fluorescence, primary screen (AID 1125); details: higher = more signal;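 also: score merges 667 nm channel intensity with signal to noise over triplicate slides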
# [7] = system: Chordin-like protein 2 (CHRDL2); experiment: compounds binding chordin-like 2 – biochemical, small-molecule microarray, 635 nm fluorescence, primary screen (AID 1126); details: fluorescence 635 nm, higher = more signal;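 also: printed compound slides probed with Chrdl2 protein at 4 µg/mL for 1 h at 4 C; score merges 667 nm emission intensity with signal to noise over three replicate slides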
# [8] = molecular target: Concanavalin-A (Canavalia ensiformis) (UniProt P02866); experiment: compounds binding concanavalin A lectin – biochemical, small-molecule microarray, Alexa647 label, 635 nm, artefact control for SMM control protein annotation, primary screen (AID 1127); details: ConA-A647 binding fluorescence, higher = more signal;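 also: z combines 667 nm emission intensity with signal-to-noise across three replicate slides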
# Sequence of Concanavalin-A (Canavalia ensiformis) (P02866 whole entry, looked up): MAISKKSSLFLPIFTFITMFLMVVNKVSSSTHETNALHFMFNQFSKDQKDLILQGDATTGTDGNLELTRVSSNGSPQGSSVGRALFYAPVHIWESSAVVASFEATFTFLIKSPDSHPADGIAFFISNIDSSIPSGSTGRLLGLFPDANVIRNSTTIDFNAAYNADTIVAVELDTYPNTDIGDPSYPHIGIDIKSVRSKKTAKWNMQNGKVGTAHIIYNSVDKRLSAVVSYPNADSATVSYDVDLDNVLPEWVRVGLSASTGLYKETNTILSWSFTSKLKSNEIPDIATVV
Structure (SMILES),composite z-score (Albumin (Bos taurus)),composite Z-score [1],composite z-score [2],composite z-score [3],composite z-score [4],composite z-score [5],composite z-score [6],composite z-score (Sam68 (KHDRBS1)),composite z-score [7],composite z-score [8]
[N-]=[N+]=NCc1ccccc1C[C@]1(C(=O)N2CCOCC2)N=C(c2ccc(OCCCO)cc2)O[C@H]1c1ccccc1,0.905,0.271 (inactive),0.0582,-0.14,0.501,1.07,0.444,0.965,-0.731,1.07
Cc1ccc([C@H]2C(C(=O)O)=C[C@@H](C(C)C)N2S(=O)(=O)c2ccc(C)cc2)cc1,0.284,-0.236 (inactive),0.0596,0.0161,0.772,2.86,-0.134,1.3,-0.209,0.555
COC(=O)[C@@]1(Cc2ccc(OC)cc2)[C@H]2c3cc(C(=O)N(C)C)n(Cc4ccc(OC)c(OC)c4)c3C[C@H]2CN1C(=O)c1ccccc1,0.857,-0.327 (inactive),0.391,0.218,0.587,3.17,0.457,1.29,-0.885,0.96
CCCCCN1CC=CC23O[C@@H]4C=CCCOC(=O)C4[C@H]2C(=O)N(CCCO)[C@@H]3C1=O (stereo not given in full),0.538,0.33 (inactive),-0.157,-0.155,0.343,-0.0684,0.0581,-0.0504,-0.277,0.121
O=C1c2ccccc2[C@@]2(Cc3ccccc3N(Cc3ccccc3)C2=O)[C@H](c2ccc(CO)cc2)N1Cc1ccccc1C(F)(F)F,0.811,-0.372 (inactive),-0.128,-0.0705,0.781,1.04,-0.381,-1.31,-1.5,-0.486
O=C1OCCC=C[C@H]2OC34C=CCN(c5ccc6ccccc6c5)C(=O)[C@H]3N(CCCCCCO)C(=O)[C@@H]4C12 (stereo not given in full),-0.768,0.938 (inactive),-0.161,-0.14,0.82,0.386,-0.674,0.264,-0.853,-1.01
O=C1C2C=CC(C(O)c3ccc(B(O)O)cc3)N(Nc3ccc([N+](=O)[O-])cc3)C2C(=O)N1c1ccccc1 (stereo not given),0.832,0.142 (inactive),0.172,-0.0439,0.654,2.02,0.588,1.32,0.262,0.738
CCCCN1CC=CC23O[C@@H]4/C=C\CCCOC(=O)C4[C@H]2C(=O)N(C(C)CO)[C@@H]3C1=O (stereo not given in full),0.962,0.727 (inactive),-0.222,-0.151,0.839,0.296,0.203,-0.296,0.112,-1.23
COCCOC(=O)N1C(=O)[C@@]2(c3ccccc31)[C@H](c1ccc(O)cc1)N1[C@H](c3ccccc3)[C@H](c3ccccc3)OC(=O)[C@H]1[C@@H]2C(N)=O,0.436,0.313 (inactive),-0.27,-0.114,0.711,0.531,-0.0821,-0.764,-1.04,0.035
CO[C@H]1O[C@H](CO)[C@@H](OC(=O)Nc2ccccc2-c2ccccc2)[C@H](OC(=O)Nc2ccccc2-c2ccccc2)[C@H]1OC(=O)Nc1ccccc1-c1ccccc1,0.784,0.341 (inactive),0.275,-0.0759,0.503,1.96,-0.32,1.3,0.0309,1.15
Cc1cc(C)c(C(O)C2C=CC3C(=O)NC(=O)C3N2Nc2ccccn2)c(C)c1 (stereo not given),0.63,-0.0521 (inactive),0.148,0.139,0.422,1.09,0.751,0.785,-0.907,0.049
C=CCC(OC(C)=O)[C@@H]1[C@@H](N(Cc2cc3ccccc3o2)C(=O)c2cccc3ccccc23)c2cc(OCCCO)ccc2N1C(=O)Cc1ccc(OC)cc1 (stereo not given in full),-0.131,0.495 (inactive),0.0602,-0.0937,0.327,0.497,-0.0685,-0.0427,0.364,-0.162
CC1CC/C=C\[C@H]2OC34C=CCN(c5ccc6ccccc6c5)C(=O)[C@H]3N(CCCCCO)C(=O)[C@@H]4C2C(=O)O1 (stereo not given in full),-0.158,0.322 (inactive),-0.372,-0.0941,-0.622,-0.357,-0.615,-1.95,-1.25,-1.23
COCCCNC(=O)[C@@]1(Cc2ccccc2I)c2ccccc2C(=O)N(Cc2ccccc2)[C@H]1c1ccc(CO)cc1,-1.09,-0.0662 (inactive),-0.265,-0.162,0.574,0.817,-0.665,0.337,-1.47,-1.3
C=CCNC(=O)[C@H]1[C@@H]2C(=O)O[C@@H](c3ccccc3)[C@@H](c3ccccc3)N2[C@@H](c2ccc(OCCO)cc2)[C@]12C(=O)N(C(=O)OCCOC)c1ccc(C#CC3(O)CCCCCC3)cc12,-1.02,-0.586 (inactive),0.373,0.308,0.615,1.9,1.5,1.3,1.1,1.07
[N-]=[N+]=NCc1ccccc1[C@@H]1OC(c2ccc(OCCCO)cc2)=N[C@]1(Cc1ccccc1N=[N+]=[N-])C(N)=O,0.825,0.0773 (inactive),0.473,0.299,0.715,2.8,0.202,1.3,-0.124,1.12
Cc1ccc(N2C(=O)c3ccccc3[C@@H](C(=O)NC(C)C)[C@@H]2c2ccc(CO)cc2)nc1,-0.106,-0.0969 (inactive),-0.272,-0.152,0.743,0.971,0.618,-0.721,-0.0432,-0.0441
O=c1cccc(-c2ccccc2)o1,0.66,2.27 (inactive),-0.0933,-0.0974,0.51,-0.295,-0.0258,-1.1,0.223,-0.234
NC(=O)NCC#Cc1ccc2c(c1)[C@]1(C(=O)N2)[C@H](c2ccc(O)cc2)N2[C@H](c3ccccc3)[C@H](c3ccccc3)OC(=O)[C@H]2[C@@H]1C(=O)N1CCN(c2ncccn2)CC1,0.317,1.24 (inactive),0.191,-0.0048,0.396,1.64,0.32,-0.0586,-0.165,0.377
COc1ccc(C(=O)Nc2cccc(CN3C(=O)[C@@]4(O[C@@H](CCn5cc([C@H](O)c6ccccc6)nn5)[C@H]([Si](C)(C)c5ccc(OC)cc5)[C@H]4C)c4ccccc43)c2)cc1,-0.455,0.257 (inactive),0.123,-0.053,0.113,1.16,0.0494,0.459,0.078,0.791
CC(=O)n1cc(C(O)C2C=CC3C(=O)N(c4ccccc4)C(=O)C3N2Nc2ccc(C#N)cc2)c2ccccc21 (stereo not given),0.938,-0.187 (inactive),0.307,0.0753,0.798,2.7,0.53,1.31,-0.776,0.876
CN1C(=O)C2C=CC(C(O)c3ccccc3)N(NC(=O)OC(C)(C)C)C2C1=O (stereo not given),0.959,0.0333 (inactive),0.245,-0.0722,0.722,2.05,0.23,1.01,-0.33,0.442
COc1ccccc1CN1C(=O)c2ccccc2[C@](Cc2ccccc2I)(C(=O)NCc2ccccc2)[C@@H]1c1ccc(CO)cc1,0.717,0.265 (inactive),-0.0682,-0.0211,0.345,1.77,0.729,0.505,-0.748,-0.0126
CO[C@H]1O[C@H](CO)[C@@H](OC(=O)Nc2cccc(F)c2)[C@H](OC(=O)Nc2ccccc2-c2ccccc2)[C@@H]1OC(=O)Nc1ccccc1-c1ccccc1,0.914,-0.116 (inactive),0.0479,-0.0041,0.385,2.56,1,1.3,-0.262,1.23
COc1ccc(CCNC(=O)[C@@]2(C)c3ccccc3C(=O)N(Cc3ccccc3)[C@H]2c2ccc(CO)cc2)cc1,0.365,0.247 (inactive),0.178,-0.116,0.446,1.51,0.941,1.16,0.594,1.14
COC(=O)[C@@]1(Cc2ccc(OC)cc2)[C@H]2c3cc(C(=O)N4CCCC4)n(CCN4CCOCC4)c3C[C@H]2CN1C(=O)c1ccccc1,1.06,1.42 (inactive),1.72,1.05,0.87,3.42,0.94,1.29,0.265,0.991
O=C1NC(=O)C2C1C=CC(C(O)c1cccs1)N2Nc1ccccn1 (stereo not given),0.426,0.32 (inactive),0.118,-0.0826,0.803,1.21,0.0919,0.248,0.129,0.766
